# Measurements: publication PMC11006913
# Target: PITX2 (Homo sapiens, UniProt Q99697 72-157)
# Assay: PBM; 200 nM protein, PBS
# Conditions: dsDNA, one strand shown
row,Sequence,binding signal
1,ACGATGCC,"7.9 upbm affinity estimate (log intensity, higher = more binding, comparable within an allelic series)"
2,GGAATAAA,"9.51 upbm affinity estimate (log intensity, higher = more binding, comparable within an allelic series)"
3,CTGAGATA,"9.22 upbm affinity estimate (log intensity, higher = more binding, comparable within an allelic series)"
4,ATTATCAC,"10.2 upbm affinity estimate (log intensity, higher = more binding, comparable within an allelic series)"
5,ACGTTCCG,"7.96 upbm affinity estimate (log intensity, higher = more binding, comparable within an allelic series)"
6,CCGAGCAG,"8.01 upbm affinity estimate (log intensity, higher = more binding, comparable within an allelic series)"
7,AGGGATAG,"9.94 upbm affinity estimate (log intensity, higher = more binding, comparable within an allelic series)"
8,GGATACTA,"9.25 upbm affinity estimate (log intensity, higher = more binding, comparable within an allelic series)"
9,GCGCTTAA,"11.1 upbm affinity estimate (log intensity, higher = more binding, comparable within an allelic series)"
10,GCCGGATA,"9.58 upbm affinity estimate (log intensity, higher = more binding, comparable within an allelic series)"
11,AAGGGATT,"11.6 upbm affinity estimate (log intensity, higher = more binding, comparable within an allelic series)"
12,AAGCCCTA,"10.4 upbm affinity estimate (log intensity, higher = more binding, comparable within an allelic series)"
13,AGATCAAC,"10.1 upbm affinity estimate (log intensity, higher = more binding, comparable within an allelic series)"
14,GCTTAGAA,"10.2 upbm affinity estimate (log intensity, higher = more binding, comparable within an allelic series)"
15,GCGTACCC,"8.02 upbm affinity estimate (log intensity, higher = more binding, comparable within an allelic series)"
16,GGAGAGAC,"8.03 upbm affinity estimate (log intensity, higher = more binding, comparable within an allelic series)"
17,CGACGTCA,"8.05 upbm affinity estimate (log intensity, higher = more binding, comparable within an allelic series)"
18,CCATTCAC,"8.31 upbm affinity estimate (log intensity, higher = more binding, comparable within an allelic series)"
19,CTAGCGAG,"8.11 upbm affinity estimate (log intensity, higher = more binding, comparable within an allelic series)"
20,TAGATTAA,"12.4 upbm affinity estimate (log intensity, higher = more binding, comparable within an allelic series)"

row,Sequence,binding signal
1,AGAGCTCA,"9.42 upbm affinity estimate (log intensity, higher = more binding, comparable within an allelic series)"
2,TATGATCA,"9.32 upbm affinity estimate (log intensity, higher = more binding, comparable within an allelic series)"
3,GGATTTAC,"12.3 upbm affinity estimate (log intensity, higher = more binding, comparable within an allelic series)"
4,ATTACAGA,"9.82 upbm affinity estimate (log intensity, higher = more binding, comparable within an allelic series)"
5,GCATGCAC,"7.85 upbm affinity estimate (log intensity, higher = more binding, comparable within an allelic series)"
6,AGCACGCC,"8.07 upbm affinity estimate (log intensity, higher = more binding, comparable within an allelic series)"
7,ACGTTCTG,"8.19 upbm affinity estimate (log intensity, higher = more binding, comparable within an allelic series)"
8,ACTAAGCC,"12.4 upbm affinity estimate (log intensity, higher = more binding, comparable within an allelic series)"
9,GTCCACTA,"7.94 upbm affinity estimate (log intensity, higher = more binding, comparable within an allelic series)"
10,ACGCCGAG,"8 upbm affinity estimate (log intensity, higher = more binding, comparable within an allelic series)"
11,CACCGGGC,"7.98 upbm affinity estimate (log intensity, higher = more binding, comparable within an allelic series)"
12,ACCATCGT,"7.89 upbm affinity estimate (log intensity, higher = more binding, comparable within an allelic series)"
13,GCGGCGCC,"7.97 upbm affinity estimate (log intensity, higher = more binding, comparable within an allelic series)"
14,ACTTGATC,"10.2 upbm affinity estimate (log intensity, higher = more binding, comparable within an allelic series)"
15,ATCCTTAC,"9.47 upbm affinity estimate (log intensity, higher = more binding, comparable within an allelic series)"
16,GTGCCAGA,"8.11 upbm affinity estimate (log intensity, higher = more binding, comparable within an allelic series)"
17,AGCGATGC,"7.81 upbm affinity estimate (log intensity, higher = more binding, comparable within an allelic series)"
18,GGAGGAAC,"8.06 upbm affinity estimate (log intensity, higher = more binding, comparable within an allelic series)"
19,GCCTCACC,"8.04 upbm affinity estimate (log intensity, higher = more binding, comparable within an allelic series)"
20,CAGTTTCA,"7.95 upbm affinity estimate (log intensity, higher = more binding, comparable within an allelic series)"
